Data published in the supplement of paper PMC6555819.

Legend:
Test in all cases: PBM binding z-score (relative to random genomic background probes); higher = stronger binding; sequences stand for … in GC…GCGATTGACAGCGTAGAATGAAGG
[1] = tested on: FXR:RXRa (NR concentration 270 nM, RXRa partner concentration 90 nM)
Summary of the method: (§1)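 Binding z-scores were set against random background probes. The data came from custom Agilent 4×180K protein-binding microarrays carrying double-stranded probes with 34-nt variable regions, incubated 1 h with ligand-free nuclear receptor dimers. Partner-specific antibodies detected binding, and scanned fluorescence was regression-normalized.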

[2] = tested on: LXRa:RXRa (NR concentration 270 nM, RXRa partner concentration 90 nM)
Summary of the method: as §1

[3] = tested on: LXRa homodimer (NR concentration 270 nM)
Summary of the method: as §1

[4] = tested on: LXRb:RXRa (NR concentration 270 nM, RXRa partner concentration 90 nM)
Summary of the method: as §1

[5] = tested on: LXRb homodimer (NR concentration 270 nM)
Summary of the method: as §1

[6] = tested on: PPARa:RXRa (NR concentration 270 nM, RXRa partner concentration 90 nM)
Summary of the method: as §1

[7] = tested on: PPARg:RXRa (NR concentration 180 nM, RXRa partner concentration 90 nM)
Summary of the method: as §1

[8] = tested on: PPARg:RXRa 270nM:90nM, anti-RXR (NR concentration 270 nM, RXRa partner concentration 90 nM)
Summary of the method: as §1

[9] = tested on: PPARg:RXRa 30nM:10nM, anti-RXR (NR concentration 30 nM, RXRa partner concentration 10 nM)
Summary of the method: as §1

[10] = tested on: PPARg:RXRa 90nM:30nM, anti-RXR (NR concentration 90 nM, RXRa partner concentration 30 nM)
Summary of the method: as §1

[11] = tested on: PPARg:RXRa DBDmut IVT, anti-RXR (DBD mutation: RXRa K156A/R161A, NR concentration 270 nM, RXRa partner concentration 90 nM)
Summary of the method: as §1

[12] = tested on: PPARg:RXRa IVT, anti-PPARg (NR concentration 270 nM, RXRa partner concentration 90 nM)
Summary of the method: as §1

[13] = tested on: PPARg DBDmut:RXRa IVT, anti-PPARg (DBD mutation: PPARg1 K132A/R137A, NR concentration 270 nM, RXRa partner concentration 90 nM)
Summary of the method: as §1

[14] = tested on: PPARg DBDmut IVT, anti-PPARg (DBD mutation: PPARg1 K132A/R137A, NR concentration 270 nM)
Summary of the method: as §1

[15] = tested on: PPARg homodimer (NR concentration 180 nM)
Summary of the method: as §1

[16] = tested on: PXR:RXRa (NR concentration 270 nM, RXRa partner concentration 90 nM)
Summary of the method: as §1

[17] = tested on: PXR homodimer (NR concentration 270 nM)
Summary of the method: as §1

[18] = tested on: RARa:RXR (NR concentration 270 nM, RXRa partner concentration 90 nM)
Summary of the method: as §1

[19] = tested on: RARa homodimer (NR concentration 270 nM)
Summary of the method: as §1

[20] = tested on: RARb:RXRa (NR concentration 270 nM, RXRa partner concentration 90 nM)
Summary of the method: as §1

| Sequence | PBM binding z-score [1] | PBM binding z-score [2] | PBM binding z-score [3] | PBM binding z-score [4] | PBM binding z-score [5] | PBM binding z-score [6] | PBM binding z-score [7] | PBM binding z-score [8] | PBM binding z-score [9] | PBM binding z-score [10] | PBM binding z-score [11] | PBM binding z-score [12] | PBM binding z-score [13] | PBM binding z-score [14] | PBM binding z-score [15] | PBM binding z-score [16] | PBM binding z-score [17] | PBM binding z-score [18] | PBM binding z-score [19] | PBM binding z-score [20] |
| --- | --- | --- | --- | --- | --- | --- | --- | --- | --- | --- | --- | --- | --- | --- | --- | --- | --- | --- | --- | --- |
| ATCGAAAGGTCGTGAGGTGAGTGTACAGAAAGGC | 4.91 | 4.05 | 0.411 | 3.06 | 0.507 | 4.99 | 3.61 | 4.47 | 1.35 | 3.32 | 0.429 | 2.63 | 1.08 | 0.59 | 1.74 | 3.17 | 0.525 | 3.97 | 1.08 | 4.04 |
| ACTGACAGGTGAGTGAAGGTAACTCAGCTGGACG | 0.406 | 0.0865 | -0.418 | -0.453 | -0.767 | 0.153 | 0.398 | 0.0745 | -0.305 | -0.0738 | 0.237 | 1.07 | 0.18 | -0.257 | -0.647 | -0.21 | -0.633 | 0.381 | -0.0244 | 0.482 |
| CCTACTGGGCCTCGAAAGGTCATTGATTCAGTGA | 3.05 | 3.94 | 4.13 | 3.74 | 0.187 | 4.05 | 1.44 | 2.98 | 0.556 | 1.97 | 2.57 | 3.15 | -1.13 | -0.00532 | 2.06 | 4.88 | 1.11 | 4.9 | 0.198 | 3.66 |
| GTGACTGGGGCAAAGCAGGTTACCATAAGGTTGG | 0.845 | 0.956 | 0.27 | 0.924 | -0.272 | 2.5 | 2.32 | 2.83 | 0.397 | 1.36 | 4.87 | 5.02 | 1.15 | 0.645 | 0.994 | 0.926 | -0.0315 | 1.99 | -0.0502 | 1.14 |
| TCATATAGGTAGACAGGTGAAAGTCCGTAAGTTA | 0.952 | 1.11 | 0.173 | 0.898 | -0.226 | 1.32 | 0.974 | 2.5 | 3.79 | 3.27 | 3.02 | 1.33 | 1.18 | 0.507 | 1.25 | 0.852 | 0.981 | 0.512 | 1.24 | 0.76 |
| CCTTACGGGTCAAGGTTTTAGCACGGGTGGTACG | 4.88 | 3.1 | 0.107 | 2.74 | -0.202 | 4.56 | 4.23 | 4.44 | 1.43 | 3.33 | 2.52 | 3.36 | 0.173 | -0.72 | 2.55 | 2.95 | -0.244 | 4.13 | 0.944 | 4.2 |
| ATATGTAGGTTGTCGGGTCATTCAGTTTGCGCAT | 2.12 | 2.15 | 1.45 | 2.65 | 0.953 | 3.6 | 2.89 | 3.27 | 1.09 | 2.63 | 4.37 | 4.47 | 1.87 | 1.67 | 2.56 | 3.63 | 8.53 | 3.15 | 1.78 | 2.08 |
| CGTCCAAGGTCAAAGGTCAGAGAAGAGATGACGG | 8.35 | 7.24 | 3.55 | 6.68 | 1.89 | 7.26 | 10.7 | 9.26 | 8.39 | 9.75 | 4.12 | 6.13 | 1.12 | 0.47 | 3.77 | 7.04 | 1.67 | 8.89 | 1.92 | 5.97 |
| TCATATAGCTAAACAGGTGAAAGTCCGTAAGTTA | -0.237 | -0.00497 | -0.0906 | 0.338 | -0.588 | 1.08 | 0.667 | 1.92 | 2.64 | 2.23 | 1.46 | 0.758 | -0.631 | 0.119 | 0.0802 | 0.228 | -0.231 | 0.404 | 0.0178 | 0.215 |
| TCTCGGAGTACACGAAGGTCAGAGCTTTCCAGAG | 0.57 | 0.884 | -0.152 | 1.09 | -1.07 | 1.84 | 0.351 | 1.35 | 1.91 | 1.7 | 1.19 | 0.734 | -1.26 | -1.48 | 1.11 | 2.01 | 0.814 | 2 | -0.696 | 2.58 |
| TCTTGTAGACCAATAGAGGTTAAGAAAGTGCGCT | 0.806 | 3.66 | 0.598 | 1.84 | 0.292 | 2.14 | 0.00378 | 1.69 | 2.88 | 1.93 | 2.08 | 1.7 | 0.86 | 0.346 | 0.191 | 3.17 | 0.469 | 1.6 | 0.38 | 1.01 |
| TCTTGTAGATCAAGCAGGTTAAGATAGCCTGAGT | 0.371 | 0.507 | -0.257 | 0.188 | -0.36 | 0.829 | -0.193 | 1.27 | 2.75 | 2.18 | 1.74 | 0.733 | 0.115 | 0.351 | 0.386 | 0.406 | -0.159 | 0.668 | -0.0619 | 0.309 |
| CAAACTAGGTCACAGAGGTCAAATTCCGTGCGTA | 7.61 | 6.88 | 8.33 | 6.71 | 3.6 | 6.59 | 10.5 | 8.65 | 7.13 | 8.61 | 8.77 | 8.98 | 8.04 | 3.55 | 6.47 | 7.14 | 12.3 | 7.83 | 3.22 | 5.4 |
| TAGCCTAGGTCAGATCGGGCCAGAATACGCTATA | 1.65 | 1.06 | -0.312 | 0.942 | -0.714 | 1.79 | 0.869 | 0.835 | -0.187 | 0.398 | 0.095 | 1.57 | -0.542 | -0.739 | 0.124 | 0.946 | -0.549 | 1.87 | -0.627 | 2.93 |
